The antibiotic and cytotoxicity screens of Wong et al. (2023)
Out of some 39,000 compounds screened, about 1,500 (3.8%) were called active. Shown is part of a subset that was picked to be rich in actives.

System: HSkMC (human skeletal muscle cells)
Experiment: cytotoxicity call (relative viability < 0.9)
Settings: 10 µM

Row | Structure (SMILES) | cytotoxicity call
1 | CNCc1cccnc1 | inactive
2 | CC(=O)NCCSS(C)(=O)=O.CN(C)c1ccc2c(-c3ccccc3C(=O)O)c3ccc(N(C)C)cc3[o+]c2c1 | inactive
3 | O=C(c1ccno1)N1C[C@@H]2CCN[C@@H]2C1 | inactive
4 | CCOc1ccc(CN)cn1 | inactive
5 | COC(=O)[C@]1(Cc2ccccc2CN=[N+]=[N-])N=C(c2ccc(OCCCO)cc2)O[C@@H]1c1ccccc1N=[N+]=[N-] | inactive
6 | O=C1C=C2C=CC3CC2(O1)C1CCCCN31 (stereo unspecified) | inactive
7 | O=C(O)C=CC(=O)O.c1ccc2nc(N3CCNCC3)ccc2c1 | inactive
8 | COc1ccc(OC(=O)N(C)C[C@@H]2OCc3ccccc3-c3c(n(C)c4ccccc34)C(=O)N([C@H](C)CO)C[C@@H]2C)cc1 | inactive
9 | CC[C@@H]1/C=C/C=C/C[C@H](C)[C@@H](O)[C@](C)(O)C(=O)[C@H](C)[C@@H](O)[C@H](C)C(=O)[C@H](C)[C@@H](O)[C@H](C)/C=C/C(=O)O[C@H]2[C@@H](C)[C@@H](CC1)O[C@@]1(CC[C@@H](C)[C@@H](C[C@H](C)O)O1)[C@@H]2C | inactive
10 | O=C1C[C@H](c2ccccc2)[C@@H]2CNCCN12 | inactive
11 | CCC(C)C1OC2(C=CC1C)CC1CC(CC=C(C)C(OC3CC(OC)C(OC4CC(OC)C(O)C(C)O4)C(C)O3)C(C)C=CC=C3COC4C(O)C(C)=CC(C(=O)O1)C34O)O2 (stereo unspecified) [ABAMECTIN (avermectin B1a shown) ] | inactive
12 | COC(=O)[C@]1(Cc2ccccc2N=[N+]=[N-])N=C(c2ccc(OCCCO)cc2)O[C@@H]1c1ccccc1CN=[N+]=[N-] | inactive
13 | COC(=O)[C@H]1O[C@@H]2C[C@H]3O[C@@H](n4cnc5c(N)ncnc54)[C@H](OC)[C@H]3O[C@@]2(O)[C@@H](O)[C@@H]1O | inactive
14 | CC1=C2CC3C(CC=C4CC(O)CCC43C)C2CCC12OC1CC(C)CNC1C2C (stereo unspecified) | inactive
15 | CCOC(OCC)P(=O)(O)CCCN | inactive
16 | C[C@@]1(C(=O)O)[C@H]2CC[C@@H](O2)[C@@]1(C)C(=O)O | active
17 | Cc1cc(N2CCN(C)CC2)ncn1 | inactive
18 | CC1OC(OC2C=C3CCC4C(CCC5(C)C(c6ccc(=O)oc6)CCC45O)C3(C)CC2)C(O)C(O)C1O (stereo unspecified) | active
19 | COC(=O)C[C@H]1CC[C@@H]2NC[C@@H](O)COC[C@H]2O1 | inactive
20 | COC1C(O)C(C)OC(OC2CCC3(C=O)C(CCC4C3CCC3(C)C(C5=CC(=O)OC5)CCC43O)C2)C1O (stereo unspecified) | active
21 | NC(=O)CN1CC[C@@H](NC(=O)[C@@H]2CCCN2)C1=O | inactive

Row | Structure (SMILES) | cytotoxicity call
22 | O=C(O)CNCP(=O)(O)O | inactive
23 | O=c1[nH]c2ccccc2n1CCCN1CCC(n2c(=O)[nH]c3cc(Cl)ccc32)CC1 | inactive
24 | NCCO.NCCO.O[AsH]O[AsH]O (stereo unspecified) | inactive
25 | COc1ccc(O)c(C(C)(C)C)c1 | inactive
26 | COC(=O)C[C@](O)(CCC(C)(C)O)C(=O)O[C@@H]1C(OC)=C[C@]23CCCN2CCc2cc4c(cc2[C@H]13)OCO4 | active
27 | O=C([O-])Cc1ccccc1.[Na+] | inactive
28 | N#CN1CCCC1 | inactive
29 | COC(=O)[C@@H]1[C@@H](CO)[C@@H]2Cn3c(ccc(C4=CCCC4)c3=O)[C@H]1N2S(=O)(=O)c1cn(C)cn1 | inactive
30 | CC[C@H]1/C=C/C=C/C[C@@H](C)[C@H](O)[C@@](C)(O)C(=O)[C@@H](C)[C@H](O)[C@@H](C)C(=O)[C@@H](C)[C@H](O)[C@@H](C)/C=C/C(=O)O[C@@H]2[C@H](C)[C@H](CC1)O[C@]1(CC[C@H](C)[C@H](C[C@@H](C)O)O1)[C@H]2C | active
31 | C=CCC1(O)CCC2C3CCC4=CC(=O)CCC4=C3C=CC21C (stereo unspecified) | inactive
32 | O=C1CC2OCC=C3CN4CCC56c7ccccc7N1C5C2C3CC46.O=S(=O)(O)O (stereo unspecified) | inactive
33 | Cl.Oc1noc2c1CCNC2 | inactive
34 | COC(=O)NC(=S)Nc1ccccc1NC(=S)NC(=O)OC | active
35 | COc1cccc(-c2ccc3c(CCN)c[nH]c3c2)c1 | inactive
36 | C[C@@H]1O[C@@H](O[C@@H]2C[C@@H](O)[C@]3(CO)[C@H]4[C@H](O)C[C@]5(C)[C@@H](C6=CC(=O)OC6)CC[C@]5(O)[C@@H]4CC[C@]3(O)C2)[C@H](O)[C@H](O)[C@H]1O | active
37 | CC(=O)OC1CCC2(C)C(=CCC3C4CCC(=O)C4(C)CCC32)C1 (stereo unspecified) | inactive
38 | O/N=C1\CN2CCC1CC2 | inactive
39 | C=C(CCCCCCCCCCCCCCCC)OOC[C@@H](COP(=O)(ON)O[C@@H]1[C@H](O)[C@H](O)[C@@H](OP(=O)(O)ON)[C@H](OP(=O)(O)ON)[C@H]1O)OOC(=C)CC/C=C/C/C=C/C/C=C/C/C=C/CCCCC (stereo partly specified) | inactive
40 | COC(N)=O | inactive
41 | Cn1cc(N2C[C@@H]3CN(CCO)C[C@@H]3C2=O)cn1 | inactive
42 | CN1C(=O)[C@@]23C[C@]4([C@@]56C[C@]78SS[C@](CO)(C(=O)N7[C@@H]5Nc5ccccc56)N(C)C8=O)c5ccccc5N[C@H]4N2C(=O)[C@@]1(CO)SS3 | active

Row | Structure (SMILES) | cytotoxicity call
43 | CCCCCCCCCC(=O)O[C@@H]1[C@@H](C)[C@@]2(O)[C@@H](C=C(CO)C[C@]3(O)C(=O)C(C)=C[C@@H]23)[C@@H]2C(C)(C)[C@]12OC(=O)CCCCCCCCC | inactive
44 | CCN(Cc1ccc(Cl)nc1)C(=C[N+](=O)[O-])NC | inactive
45 | CN1C[C@H](C(=O)N[C@]2(C)O[C@@]3(O)[C@@H]4CCCN4C(=O)[C@H](Cc4ccccc4)N3C2=O)C=C2c3cccc4[nH]cc(c34)C[C@H]21 | inactive
46 | O=C(CCCN1CCC2(CC1)C(=O)N(Cc1cccc(F)c1)CN2c1ccccc1)c1ccc(F)cc1 | inactive
47 | c1ccc2c(c1)sc1ccccc12 | active
48 | COc1cc2c(cc1OC)C1C(=O)c3ccc4c(c3OC1CO2)CC(C(C)C)O4 (stereo unspecified) | inactive
49 | CC(=O)OC1C2CCC3C(C)(O)C4CC(O)C(C)(C)C4(O)C(O)CC13CC2(C)O (stereo unspecified) | inactive
50 | O=C1C=CC(=O)c2c(O)cccc21 | inactive
51 | O=C1C=C2C(=CCO[C@@H]2O)O1 | inactive
52 | CC[C@@H](C)C(=O)O[C@H]1[C@H](O)[C@H]2[C@@H](CN3C[C@@H](C)CC[C@@H]3[C@@]2(C)O)[C@H]2C[C@]34O[C@]5(O)[C@@H](OC(=O)[C@@](C)(O)[C@@H](C)O)CC[C@@]3(C)[C@@H]5[C@@H](OC(C)=O)[C@@H](OC(C)=O)[C@@H]4[C@@]21O | inactive
53 | CCN(C)C(=O)Oc1cccc(C(C)N(C)C)c1.O=C(O)C(O)C(O)C(=O)O (stereo unspecified) | inactive
54 | CCCCCCCCCCCCCCCC[n+]1ccccc1.[Cl-] | active
55 | CCCCCCCCCCCCCCCC[N+](C)(C)C.[Br-] | active
56 | CC(C)=CCCC1(C)C=Cc2c(O)c3c(c(CC=C(C)C)c2O1)OC12C(=CC4CC1C(C)(C)OC2(CC=C(C)C(=O)O)C4O)C3=O (stereo unspecified) | active
57 | Cl.c1ccc2c(c1)OCC(C1=NCCN1)O2 (stereo unspecified) | inactive
58 | O=C1C[C@@H](CO)CN1 | inactive
59 | CNC(=O)Oc1ccc2c(c1)C1(C)CCN(C)C1N2C (stereo unspecified) | inactive
60 | C[N+](C)(C)CCCl | inactive
61 | N[C@H]1C[C@H]1c1ccccc1 | inactive
